# Laboratory results taken from PubChem BioAssay (Tox21).
# Records with an inconclusive call do not appear. Entries that show only a call come without a potency. Values without a mark were called inactive. The source made the active and inactive calls. Calls come from the whole dose curve; as a rule, active = well fitted curve in the direction sought with a large enough effect in the repeat runs; inconclusive = weak or mixed curves; inactive = no such curve, though single readings can be large; an effect the other way counts as inactive or inconclusive.
# What was measured:
# [1] = qHTS assay to identify small molecule agonists of the retinoic acid receptor (RAR) signaling pathway (AID 1159553)
# How it was run: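 C3RL4 RARE-luciferase cells were seeded at 1,000/well and grown overnight at 37 C, then exposed to compounds for 6 hr at 37 C, 5% CO2. Luciferase reagent was added and luminescence was read after 30 min at room temperature.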
# [2] = qHTS assay to identify small molecule antagonists of the estrogen related receptor (ERR) signaling pathway from Tox21 library - cell viability counter screen (AID 1224834); note: nearly all actives have a fitted effect of over 30% in size; note: potency is the fitted concentration of half-maximal effect
# How it was run: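 ERR reporter cells, 2,000 per well, rested 6 h, then exposed to compound in DMSO for 17.5 hours at 37 C. Viability read as fluorescence after 30 min with CellTiter-Fluor.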
# [3] = qHTS assay to identify small molecule antagonists of the retinoic acid receptor (RAR) signaling pathway (AID 1159552; note: nearly all actives have a fitted effect of over 50% in size)
# How it was run: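 Cells of the C3RL4 line were seeded, incubated overnight, then dosed with compounds in DMSO followed immediately by retinol (1 uM final). Six hours later luciferase detection reagent went in; signal was measured after 30 min at RT.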
compound,measurement,setting,value
O=C(Nc1ccc(S(=O)(=O)N2CCOCC2)cc1)c1cc(Cl)ccc1NS(=O)(=O)c1ccc(Cl)s1,Potency,[1],inactive
same,Potency,[2],inactive
CC1OC(=O)C(C)OC1=O (stereo unspecified),Potency,[3],inactive
same,Potency,[2],inactive
O=C(O)c1ccc(-n2nc(-c3ccccc3O)nc2-c2ccccc2O)cc1,Potency,[3],inactive
same,Potency,[2],23.7 µM (active)
COCCCN1CCC(NC(=O)c2cc(Cl)c(N)c3c2OCC3)CC1,Potency,[3],inactive
same,Potency,[1],inactive
same,Potency,[2],inactive
CCCCC(CC)COC(=O)COc1ccc(Cl)cc1Cl (stereo unspecified),Potency,[3],inactive
same,Potency,[2],inactive
COc1cc(Cl)ccc1Oc1ccc(Cl)cc1Cl,Potency,[3],inactive
same,Potency,[2],inactive
Clc1ccc2c(c1)CCc1cccnc1C2=C1CCNCC1,Potency,[2],inactive
C/C=C/C(=O)CC,"activity, negative = inhibition",[3],130% [at 19 µM]
same,"viability change, negative = cytotoxic",[2],3.2% [at 19 µM]
